# Inconclusive results are not listed. The source made the active and inactive calls. The calls were made as follows: active = hit-call score of the fitted dose curve at least 0.9, where 1 is the maximum; inconclusive = response in the unintended direction; inactive = score below 0.9.
# Assays:
# [1] = biological target: human Mitogen- and Stress-activated Protein Kinase-1 (Msk1), RPS6KA5 (gene 9252) (UniProt O75582); experiment: NVS_ENZ_hMsk1: NovaScreen (NVS) Enzymatic Assay for human Mitogen- and Stress-activated Protein Kinase-1 (Msk1) (AID 2283187)
# Sequence of human Mitogen- and Stress-activated Protein Kinase-1 (Msk1), RPS6KA5 (gene 9252) (O75582 whole entry, looked up): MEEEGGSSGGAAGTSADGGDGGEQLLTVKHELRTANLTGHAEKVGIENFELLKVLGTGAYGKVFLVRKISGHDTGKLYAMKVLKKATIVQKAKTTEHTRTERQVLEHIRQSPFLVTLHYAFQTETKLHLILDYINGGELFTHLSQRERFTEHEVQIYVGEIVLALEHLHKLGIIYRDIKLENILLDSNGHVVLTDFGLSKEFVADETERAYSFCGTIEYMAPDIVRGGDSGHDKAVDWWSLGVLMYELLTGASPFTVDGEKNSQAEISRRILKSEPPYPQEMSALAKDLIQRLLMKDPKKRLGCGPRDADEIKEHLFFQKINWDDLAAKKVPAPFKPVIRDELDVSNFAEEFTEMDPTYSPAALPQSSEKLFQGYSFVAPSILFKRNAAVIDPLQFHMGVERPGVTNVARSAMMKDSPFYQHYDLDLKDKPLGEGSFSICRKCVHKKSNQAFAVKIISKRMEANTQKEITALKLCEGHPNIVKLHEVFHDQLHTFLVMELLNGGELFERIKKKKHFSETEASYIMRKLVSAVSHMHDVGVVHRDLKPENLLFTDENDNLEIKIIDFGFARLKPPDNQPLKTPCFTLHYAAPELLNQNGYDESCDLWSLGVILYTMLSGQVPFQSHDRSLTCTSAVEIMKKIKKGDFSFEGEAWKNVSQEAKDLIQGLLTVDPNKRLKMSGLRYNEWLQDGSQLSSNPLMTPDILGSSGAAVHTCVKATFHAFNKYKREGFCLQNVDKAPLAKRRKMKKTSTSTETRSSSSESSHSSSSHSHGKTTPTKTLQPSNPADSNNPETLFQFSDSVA
# Summary of the method: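 Chemicals first run in duplicate at 25 uM, with actives followed up in singleton concentration series to 50 uM maximum. Enzyme activity came from substrate/product mobility-shift separation with fluorescence detection after 1 h incubation of the recombinant protein.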
# [2] = biological target: human NIMA (Never In Mitosis Gene A)-Related Kinase 2 (NEK2), NEK2 (gene 4751) (UniProt P51955); experiment: NVS_ENZ_hNEK2: NovaScreen (NVS) Enzymatic Assay for human NIMA (Never In Mitosis Gene A)-Related Kinase 2 (NEK2) (AID 2283188)
# Sequence of human NIMA (Never In Mitosis Gene A)-Related Kinase 2 (NEK2), NEK2 (gene 4751) (P51955 whole entry, looked up): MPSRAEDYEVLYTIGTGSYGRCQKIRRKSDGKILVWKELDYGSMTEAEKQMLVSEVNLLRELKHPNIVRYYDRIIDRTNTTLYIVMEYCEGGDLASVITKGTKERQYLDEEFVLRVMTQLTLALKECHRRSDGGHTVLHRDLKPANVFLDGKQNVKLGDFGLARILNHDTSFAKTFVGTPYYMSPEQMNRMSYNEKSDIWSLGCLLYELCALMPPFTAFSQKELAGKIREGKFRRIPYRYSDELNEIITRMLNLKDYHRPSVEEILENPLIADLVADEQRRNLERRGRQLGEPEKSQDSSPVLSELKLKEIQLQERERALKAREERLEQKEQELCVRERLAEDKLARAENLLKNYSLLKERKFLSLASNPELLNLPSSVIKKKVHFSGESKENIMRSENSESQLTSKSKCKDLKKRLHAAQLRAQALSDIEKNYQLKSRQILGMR
# Summary of the method: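 Compounds were first screened in duplicate at 25 uM, with actives followed up in concentration series. Recombinant NEK2 activity, cell-free, was read 1 h after dosing by fluorescence intensity after mobility-shift separation. Signal loss was scored against DMSO.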
# [3] = biological target: human Phosphodiesterase 10 (PDE10), PDE10A (gene 10846) (UniProt Q9Y233); experiment: NVS_ENZ_hPDE10: NovaScreen (NVS) Enzymatic Assay for human Phosphodiesterase 10 (PDE10) (AID 2283195)
# Sequence of human Phosphodiesterase 10 (PDE10), PDE10A (gene 10846) (Q9Y233 whole entry, looked up): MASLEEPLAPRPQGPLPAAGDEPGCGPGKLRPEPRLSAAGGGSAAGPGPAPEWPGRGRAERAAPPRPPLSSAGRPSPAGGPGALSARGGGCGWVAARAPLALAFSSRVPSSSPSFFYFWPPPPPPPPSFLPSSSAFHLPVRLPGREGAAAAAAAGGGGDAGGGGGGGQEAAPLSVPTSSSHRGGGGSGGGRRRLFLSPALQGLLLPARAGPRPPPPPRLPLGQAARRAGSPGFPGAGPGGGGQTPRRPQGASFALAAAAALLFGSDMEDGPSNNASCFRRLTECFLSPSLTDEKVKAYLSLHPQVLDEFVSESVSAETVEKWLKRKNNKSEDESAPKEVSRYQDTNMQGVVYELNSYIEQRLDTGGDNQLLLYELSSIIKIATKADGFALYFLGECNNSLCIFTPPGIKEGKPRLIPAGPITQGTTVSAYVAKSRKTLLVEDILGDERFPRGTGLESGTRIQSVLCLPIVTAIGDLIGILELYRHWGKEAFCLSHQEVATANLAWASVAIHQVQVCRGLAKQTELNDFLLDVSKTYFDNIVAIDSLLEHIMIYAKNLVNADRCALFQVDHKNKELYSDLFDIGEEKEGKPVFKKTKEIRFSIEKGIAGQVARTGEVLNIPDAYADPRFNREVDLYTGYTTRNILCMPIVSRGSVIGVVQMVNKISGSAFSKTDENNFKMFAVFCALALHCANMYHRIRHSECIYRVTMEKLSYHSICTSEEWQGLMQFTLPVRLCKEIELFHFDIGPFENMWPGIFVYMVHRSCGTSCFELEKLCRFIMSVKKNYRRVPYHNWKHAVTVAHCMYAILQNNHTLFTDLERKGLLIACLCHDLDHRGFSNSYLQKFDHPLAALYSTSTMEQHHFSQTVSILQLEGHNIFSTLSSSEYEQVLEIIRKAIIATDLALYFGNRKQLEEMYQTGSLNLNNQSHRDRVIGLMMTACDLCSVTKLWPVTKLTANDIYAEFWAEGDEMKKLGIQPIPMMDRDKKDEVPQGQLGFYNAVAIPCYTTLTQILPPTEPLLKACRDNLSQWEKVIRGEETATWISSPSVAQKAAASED
# Summary of the method: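 Readout is fluorescence intensity following electrophoretic mobility-shift separation, 1 h after dosing of isolated PDE10A protein. Hits meeting a preset threshold at 25 uM went to concentration series (max 50 uM), analysed relative to DMSO.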
# [4] = biological target: human Phosphoinositide 3-kinase alpha (PI3Ka), PIK3CA (gene 5290) (UniProt P42336); experiment: NVS_ENZ_hPI3Ka: NovaScreen (NVS) Enzymatic Assay for human Phosphoinositide 3-kinase alpha (PI3Ka) (AID 2283196)
# Sequence of human Phosphoinositide 3-kinase alpha (PI3Ka), PIK3CA (gene 5290) (P42336 whole entry, looked up): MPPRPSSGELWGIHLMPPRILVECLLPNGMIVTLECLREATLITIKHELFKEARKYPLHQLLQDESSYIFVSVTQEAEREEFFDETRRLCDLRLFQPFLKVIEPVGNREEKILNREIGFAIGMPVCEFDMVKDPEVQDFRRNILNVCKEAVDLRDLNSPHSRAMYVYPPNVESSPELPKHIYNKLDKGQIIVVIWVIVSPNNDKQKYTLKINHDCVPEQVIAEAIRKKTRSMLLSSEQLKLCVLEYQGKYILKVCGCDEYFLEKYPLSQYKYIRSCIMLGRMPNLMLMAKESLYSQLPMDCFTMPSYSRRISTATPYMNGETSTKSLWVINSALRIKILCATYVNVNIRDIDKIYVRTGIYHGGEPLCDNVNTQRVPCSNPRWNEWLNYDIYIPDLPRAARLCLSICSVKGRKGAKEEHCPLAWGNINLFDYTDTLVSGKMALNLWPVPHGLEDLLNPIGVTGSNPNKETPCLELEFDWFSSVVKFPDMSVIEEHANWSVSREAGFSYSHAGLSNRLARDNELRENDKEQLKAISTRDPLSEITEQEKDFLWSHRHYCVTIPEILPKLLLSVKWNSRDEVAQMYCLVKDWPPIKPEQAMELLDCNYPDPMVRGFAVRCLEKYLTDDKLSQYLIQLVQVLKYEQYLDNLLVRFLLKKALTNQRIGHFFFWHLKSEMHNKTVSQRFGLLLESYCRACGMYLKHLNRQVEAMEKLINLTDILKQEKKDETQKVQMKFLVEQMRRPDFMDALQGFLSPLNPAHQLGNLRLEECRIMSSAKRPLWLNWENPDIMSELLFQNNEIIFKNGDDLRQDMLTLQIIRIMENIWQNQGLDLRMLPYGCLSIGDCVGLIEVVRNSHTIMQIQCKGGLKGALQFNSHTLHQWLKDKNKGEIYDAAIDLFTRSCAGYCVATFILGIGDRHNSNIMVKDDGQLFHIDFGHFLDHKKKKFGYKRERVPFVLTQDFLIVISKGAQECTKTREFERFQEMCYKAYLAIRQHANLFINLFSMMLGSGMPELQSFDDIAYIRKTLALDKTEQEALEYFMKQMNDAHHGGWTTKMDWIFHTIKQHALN
# Summary of the method: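 Recombinant human PI3Kα with fluorescent substrate, 1 h, product separated by electrophoretic mobility shift; 25 uM duplicate screen, hits (e.g., 30% inhibition) retested singly up to 50 uM; loss of signal vs DMSO.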
smiles,measurement,setting,value
CCNS(=O)(=O)C(F)(F)C(F)(F)C(F)(F)C(F)(F)C(F)(F)C(F)(F)C(F)(F)C(F)(F)F,outcome,[1],inactive
same,outcome,[2],inactive
same,outcome,[3],inactive
same,outcome,[4],inactive
CCN(CC)N=O,outcome,[1],inactive
CCCCC(CC)COC(=O)c1ccc(C(=O)OCC(CC)CCCC)c(C(=O)OCC(CC)CCCC)c1 (configuration not stated),outcome,[2],inactive
O=C(Oc1ccc(Br)cc1)N1CCN2CCC1CC2,outcome,[3],inactive
